PubChem BioAssay (NCATS)
Inconclusive results are not listed. Active and inactive are the calls of the source. Unless noted, calls come from the whole dose curve; as a rule, active = well fitted curve in the direction sought with a large enough effect; inconclusive = small, poorly fitted or top-dose-only effect, or another doubt; inactive = no such curve, though single readings can be large; an effect the other way counts as inactive or inconclusive.

Assays:
[1] = molecular target: Rap guanine nucleotide exchange factor 3 (Homo sapiens) (UniProt O95398); test: Confirmatory qHTS for antagonist of cAMP-regulated guanine nucleotide exchange factor 3 (EPAC1) (AID 1645880); conditions: EPAC1 Rap1B-BODIPY-GDP exchange, fluorescence; activity, negative = inhibition: at 115 µM (top of the series); note: nearly all actives have a fitted effect of over 55% in size; note: potency is the fitted concentration of half-maximal effect;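 for activity, negative = inhibition: plate controls were DMSO only for no effect and full effect of the ATA control for full effect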
How it was run: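 Nucleotide exchange uses 100 nM EPAC1, 250 nM RAP1B-BODIPY-GDP and 50 uM GDP, with compounds in a concentration-titration series. After 5 min at room temperature, fluorescence (480 nm ex/540 nm em) is read every 5 min for 30 min. Data are normalized to control ATA and DMSO.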

[2] = molecular target: Rap guanine nucleotide exchange factor 3 (Homo sapiens) (UniProt O95398); test: Confirmatory qHTS for agonist of cAMP-regulated guanine nucleotide exchange factor 3 (EPAC1) (AID 1645881);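 note: EPAC1 catalysed release of BODIPY-GDP from Rap1B seen as fluorescence loss; 100% = effect of cAMP agonist control; nearly all actives have a fitted effect of over 75% in size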
[3] = molecular target: Rap guanine nucleotide exchange factor 4 (Homo sapiens) (UniProt Q8WZA2); test: Confirmatory qHTS for agonist of cAMP-regulated guanine nucleotide exchange factor 4 (EPAC2) (AID 1645884);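 note: nucleotide exchange releases bodipy-GDP from Rap1 and this lowers its fluorescence; % is set by controls: 0 for no effect and ±100 for the full control effect; nearly all actives have a fitted effect of over 65% in size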
[4] = molecular target: Rap guanine nucleotide exchange factor 3 (Homo sapiens) (UniProt O95398); test: Counterscreen qHTS for agonist of cAMP-regulated guanine nucleotide exchange factor 3 (EPAC1) (AID 1645889); note: % of control where 0% means no effect; nearly all actives have a fitted effect of over 40% in size
How it was run: (§1)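 Rap1B-BODIPY-GDP 250 nM + GDP 50 uM; cpds 7-pt, final 9.74 nM–152 uM (activator mode) or from 7.32 nM upwards (inhibitor mode); RT; FI 480/540 nm at 5 and 30 min, then ± cAMP, reread.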

[5] = AP1 Signaling Pathway (AID 357; active = well fitted curve in either direction with a large enough effect, not every such curve was filed as active; note: % is set by controls: 0 for no effect and ±100 for the full control effect); conditions: ME-180 (cervical carcinoma) AP-1-bla reporter, EGF-induced, beta-lactamase ratio, 5 h; at 7.69 µM (top of the series) unless noted
How it was run: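 In this screen, ME-180 cells in Opti-MEM with 0.5% dialyzed FBS received EC50 EGF and compound titrations for 5 h. AP-1 reporter beta-lactamase was detected via CCF4 ratio, giving AC50 for positive and negative modulators.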

[6] = NFAT Signaling Pathway (AID 444; active = well fitted curve in either direction with a large enough effect, not every such curve was filed as active;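 note: carbachol stimulus at about its EC50 of 1 µM final; % is set by controls: 0 for no effect and ±100 for the full control effect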); conditions: Jurkat NFAT-bla M1, carbachol, beta-lactamase ratio, 5 h; at 7.69 µM (top of the series) unless noted
How it was run: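 Read-out: CCF4 FRET ratio (460 nm/530 nm) after 1 h RT dye loading, used for %activity and AC50 from titration series. Cells: Jurkat NFAT-β-lactamase/M1 line, treated with compound plus 1 uM carbachol for 5 h, 37 °C.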

[7] = Stat Signaling Pathway (AID 446; active = well fitted curve in either direction with a large enough effect, not every such curve was filed as active;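 note: ME-180 cervical cancer cells given 40 pM IL-6 alongside compound; SIE-controlled beta-lactamase reporter measured as 460/530 nm FRET emission ratio; % is set by controls: 0 for no effect and ±100 for the full control effect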)
How it was run: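 IL-6/STAT signaling read in ME-180 cells via an SIE beta-lactamase reporter. Stimulus was 40 pM IL-6 (its AC50) for 5 hrs, so both activation and inhibition register.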

[8] = molecular target: Glucocorticoid receptor (Homo sapiens) (UniProt P04150); test: GR-GFP Redistribution (AID 450;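 active = compounds whose dose series gives a full or clear partial fitted curve of increased nuclear translocation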; note: potency is the fitted concentration of half-maximal effect); conditions: U2OS GR-GFP nuclear translocation, laser cytometry, 2 h
[9] = molecular target: Rap guanine nucleotide exchange factor 3 (Homo sapiens) (UniProt O95398); test: Counterscreen qHTS for antagonist of cAMP-regulated guanine nucleotide exchange factor 3 (EPAC1) (AID 1645888);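 note: fluorescence loss as bound BODIPY-GDP is released from Rap1B; % of control where 0% means no effect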
How it was run: as §1

[10] = molecular target: Lysosomal acid glucosylceramidase (Homo sapiens) (UniProt P04062); test: Glucocerebrosidase-p2 (AID 348; in the data active = potency below about 10 µM; note: potency is the fitted concentration of half-maximal effect); conditions: purified GBA, blue fluorogenic substrate, 40 min
How it was run: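 Compounds titrated from 0.6 nM upwards against 0.2 nM enzyme in pH 5.9 citric acid/KH2PO4, taurocholate, tween-20; blue fluorogenic substrate 80 uM, 40 min room temperature, stopped and read Ex 365/Em 440 for AC50.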

[11] = molecular target: Mitogen-activated protein kinase 10 (Mus musculus) (UniProt Q61831); test: JNK3 AlphaScreen Assay (AID 530; active = well fitted curve in either direction with a large enough effect, not every such curve was filed as active;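 note: kinase came from lysate of stimulated human HepG2 cells; signal reports phosphorylation of biotinylated GST-cJun 1-79 at Ser73 with 10 µM ATP; % is set by controls: 0 for no effect and ±100 for the full control effect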)
How it was run: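 Room-temperature AlphaScreen kinase assay; pre-activated HepG2 lysate as JNK3 source, biotin-GST-cJun(1-79) substrate, 10 uM ATP, compound 15 min preincubation.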

[12] = molecular target: 3',5'-cyclic-AMP phosphodiesterase 4B (Homo sapiens) (UniProt Q07343); test: qHTS Assay for Inhibitors of PDE-IV (AID 607; active = well fitted activation curve with a large enough effect in the main read-out, with a control signal flat, not every such curve was filed as active; note: % of control where 0% means no effect)
How it was run: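 Live HEK293 cells with a modified cyclic nucleotide-gated (CNG) channel report intracellular cAMP via membrane-potential dye fluorescence (ex 535/em 590 nm). Endogenous PDE-IV was targeted. Compounds were tested at up to 22.9 uM final; RO 20-1724 100 uM served as control.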

[13] = molecular target: Cytochrome P450 1A2 (Homo sapiens) (UniProt P05177); test: p450-cyp1a2 (AID 410; calls by dose curve; note: potency is the fitted concentration of half-maximal effect)
How it was run: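 Inhibition was calculated relative to 57 uM furafylline (full inhibition). The reaction used human CYP1A2 at 20nM with Luciferin-ME at its Km, 100uM, driven by an NADPH-regenerating system for 60 min at room temperature.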

[14] = molecular target: Glucocorticoid receptor (Homo sapiens) (UniProt P04150); test: GR-EFC Redistribution (AID 451; calls by dose curve; note: potency is the fitted concentration of half-maximal effect); conditions: CHO-K1 GR-EFC translocation, beta-gal luminescence, 2 h
How it was run: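 Translocation of GR-ED fusion to nuclear EA restores b-gal, read by luminescence after 1 h room-temperature detection. Engineered CHO-K1 biosensor cells, 1,000/well, exposed 2 h at 37 C to titrations up to 46 uM final.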

[15] = molecular target: Cytochrome P450 2C9 (Homo sapiens) (UniProt P11712); test: qHTS Assay for Inhibitors and Substrates of Cytochrome P450 2C9 (AID 883); note: % is set by controls: 0 for no effect and ±100 for the full control effect; nearly all actives have a fitted effect of over 60% in size
How it was run: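 Inhibition of CYP2C9 is scored as loss of luminescence, with 57uM sulphaphenazole defining 100% inhibition. Substrate Luciferin-H is used at 100uM, equal to its KM; enzyme at 10nM in 25mM KPO4, 60 min at 37C with NADPH regeneration.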

[16] = molecular target: Cytochrome P450 3A4 (Homo sapiens) (UniProt P08684); test: qHTS Assay for Inhibitors and Substrates of Cytochrome P450 3A4 (AID 884); note: % is set by controls: 0 for no effect and ±100 for the full control effect; nearly all actives have a fitted effect of over 50% in size
How it was run: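 20 nM human CYP3A4 with 25 uM Luciferin-PPXE (at KM) in 200 mM KPO4, preincubated 10 min with compound; NADPH regeneration started a 60 min RT reaction. Luciferin detected by luminescence, normalized to 57 uM ketoconazole as full inhibition.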

[17] = molecular target: Cytochrome P450 2D6 (Homo sapiens) (UniProt P10635); test: qHTS Assay for Inhibitors and Substrates of Cytochrome P450 2D6 (AID 891);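 note: luciferin methyl ether substrate demethylated by CYP2D6 with NADPH regeneration; % is set by controls: 0 for no effect and ±100 for the full control effect; nearly all actives have a fitted effect of over 60% in size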
How it was run: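 Human CYP2D6 (5 nM) with 30 uM Luciferin-ME EGE (at Km) in 100 mM KPO4, compound preincubated 10 min, then NADPH regeneration system for 60 min at room temperature. Luciferin read by luminescence; normalized to 1.43 uM quinidine.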

[18] = molecular target: Cytochrome P450 2C19 (Homo sapiens) (UniProt P33261); test: qHTS Assay for Inhibitors and Substrates of Cytochrome P450 2C19 (AID 899); note: potency is the fitted concentration of half-maximal effect; nearly all actives have a fitted effect of over 60% in size
How it was run: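 5nM enzyme + 10uM Luciferin-H EGE (=KM), 50mM KPO4; cpd pin-transferred, 10 min 37C; NADPH regen, 60 min 37C; stopped w/ luciferin detection reagent, 20 min; luminescence. Normalized to 57uM ketoconazole (AC100).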

[19] = molecular target: Ubiquitin carboxyl-terminal hydrolase 1 (Homo sapiens) (UniProt O94782); test: Inhibitors of USP1/UAF1: Pilot qHTS (AID 504865);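 note: rhodamine fluorescence freed from ubiquitin-rhodamine substrate followed over time; top concentration of the series differs between compounds; % is set by controls: 0 for no effect and ±100 for the full control effect; nearly all actives have a fitted effect of over 35% in size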
How it was run: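 USP1/UAF1 complex (1nM) preincubated with compound 15 min at room temperature, then Ub-Rho substrate (150nM final) added. Fluorescence read kinetically at 480/540 nm, 6 reads every 60 seconds. Buffer: 50mM HEPES pH 7.8, 0.5mM EDTA, 0.1 mg/ml BSA, 1mM TCEP, 0.01% Tween-20.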

Rap guanine nucleotide exchange factor 4 (Homo sapiens), sequence (Q8WZA2 whole entry, looked up): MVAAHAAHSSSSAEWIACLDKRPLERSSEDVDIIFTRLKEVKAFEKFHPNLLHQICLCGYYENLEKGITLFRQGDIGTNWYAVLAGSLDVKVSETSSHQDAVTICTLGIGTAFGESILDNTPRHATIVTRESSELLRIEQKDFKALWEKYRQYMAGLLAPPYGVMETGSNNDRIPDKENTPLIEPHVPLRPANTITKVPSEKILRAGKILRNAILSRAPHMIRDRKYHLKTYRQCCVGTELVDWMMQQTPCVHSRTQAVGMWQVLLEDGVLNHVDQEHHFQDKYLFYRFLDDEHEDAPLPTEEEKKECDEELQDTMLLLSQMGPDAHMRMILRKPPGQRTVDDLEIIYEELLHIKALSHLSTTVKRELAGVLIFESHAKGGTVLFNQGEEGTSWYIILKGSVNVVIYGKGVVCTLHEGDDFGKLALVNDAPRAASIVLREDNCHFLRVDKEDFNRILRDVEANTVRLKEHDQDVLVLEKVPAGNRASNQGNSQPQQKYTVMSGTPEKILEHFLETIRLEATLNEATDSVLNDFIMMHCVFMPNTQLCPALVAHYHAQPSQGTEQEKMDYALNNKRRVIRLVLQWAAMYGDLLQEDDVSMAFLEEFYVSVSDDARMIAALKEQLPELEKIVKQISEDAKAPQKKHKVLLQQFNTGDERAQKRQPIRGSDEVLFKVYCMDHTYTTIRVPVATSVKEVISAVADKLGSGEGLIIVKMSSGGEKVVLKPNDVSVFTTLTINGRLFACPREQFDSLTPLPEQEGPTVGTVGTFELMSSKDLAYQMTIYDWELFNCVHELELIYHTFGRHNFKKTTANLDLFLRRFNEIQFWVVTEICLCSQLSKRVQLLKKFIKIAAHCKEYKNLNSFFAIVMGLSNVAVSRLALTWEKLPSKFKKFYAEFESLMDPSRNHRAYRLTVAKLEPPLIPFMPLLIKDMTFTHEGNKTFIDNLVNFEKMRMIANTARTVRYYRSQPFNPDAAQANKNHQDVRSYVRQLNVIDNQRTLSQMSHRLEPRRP
Rap guanine nucleotide exchange factor 3 (Homo sapiens), sequence (O95398 whole entry, looked up): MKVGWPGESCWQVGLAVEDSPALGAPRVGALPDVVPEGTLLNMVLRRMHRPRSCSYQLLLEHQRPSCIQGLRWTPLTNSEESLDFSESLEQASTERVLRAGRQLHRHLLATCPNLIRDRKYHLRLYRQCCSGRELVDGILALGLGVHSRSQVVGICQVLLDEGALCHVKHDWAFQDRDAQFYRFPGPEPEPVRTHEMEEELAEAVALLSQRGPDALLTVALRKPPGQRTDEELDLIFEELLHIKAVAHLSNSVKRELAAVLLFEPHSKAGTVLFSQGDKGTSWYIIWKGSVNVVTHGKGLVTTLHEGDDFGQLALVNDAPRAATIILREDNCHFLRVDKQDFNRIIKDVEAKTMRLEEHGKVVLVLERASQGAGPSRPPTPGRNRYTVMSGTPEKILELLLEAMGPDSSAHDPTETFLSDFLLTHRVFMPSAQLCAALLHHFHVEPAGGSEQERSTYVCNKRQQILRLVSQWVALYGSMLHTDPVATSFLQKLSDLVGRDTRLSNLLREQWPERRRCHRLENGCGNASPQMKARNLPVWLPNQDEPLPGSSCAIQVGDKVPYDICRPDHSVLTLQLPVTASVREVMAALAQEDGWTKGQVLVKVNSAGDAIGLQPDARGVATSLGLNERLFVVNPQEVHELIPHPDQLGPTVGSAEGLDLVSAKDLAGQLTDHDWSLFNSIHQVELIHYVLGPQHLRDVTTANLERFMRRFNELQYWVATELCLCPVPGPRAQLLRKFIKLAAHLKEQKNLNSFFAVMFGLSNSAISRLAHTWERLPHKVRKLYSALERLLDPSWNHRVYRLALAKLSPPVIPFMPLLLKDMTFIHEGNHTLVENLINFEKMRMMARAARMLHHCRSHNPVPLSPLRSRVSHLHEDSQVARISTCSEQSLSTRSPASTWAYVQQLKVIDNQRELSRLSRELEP
Glucocorticoid receptor (Homo sapiens), sequence (P04150 whole entry, looked up, the tested form may be a part): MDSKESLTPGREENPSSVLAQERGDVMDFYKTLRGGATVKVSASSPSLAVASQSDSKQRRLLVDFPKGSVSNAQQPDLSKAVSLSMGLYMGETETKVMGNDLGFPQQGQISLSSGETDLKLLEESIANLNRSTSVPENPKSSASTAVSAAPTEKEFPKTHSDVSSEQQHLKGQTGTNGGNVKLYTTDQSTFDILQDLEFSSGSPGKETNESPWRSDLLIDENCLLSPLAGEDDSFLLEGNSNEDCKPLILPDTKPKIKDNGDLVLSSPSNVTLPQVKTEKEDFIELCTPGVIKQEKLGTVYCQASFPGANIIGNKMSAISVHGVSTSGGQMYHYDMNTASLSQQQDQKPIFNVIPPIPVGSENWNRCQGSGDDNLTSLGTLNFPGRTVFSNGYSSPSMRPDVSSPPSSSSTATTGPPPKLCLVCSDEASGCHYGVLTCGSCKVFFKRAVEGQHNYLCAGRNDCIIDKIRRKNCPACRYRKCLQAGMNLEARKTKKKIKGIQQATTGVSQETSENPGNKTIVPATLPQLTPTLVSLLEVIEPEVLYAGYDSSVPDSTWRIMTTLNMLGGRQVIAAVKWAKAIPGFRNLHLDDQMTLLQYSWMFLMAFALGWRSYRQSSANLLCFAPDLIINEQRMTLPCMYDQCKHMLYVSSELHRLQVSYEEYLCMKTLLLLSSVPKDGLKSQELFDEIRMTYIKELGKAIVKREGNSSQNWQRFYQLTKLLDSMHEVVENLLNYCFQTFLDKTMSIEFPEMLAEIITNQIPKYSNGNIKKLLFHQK
Lysosomal acid glucosylceramidase (Homo sapiens), sequence (P04062 whole entry, looked up): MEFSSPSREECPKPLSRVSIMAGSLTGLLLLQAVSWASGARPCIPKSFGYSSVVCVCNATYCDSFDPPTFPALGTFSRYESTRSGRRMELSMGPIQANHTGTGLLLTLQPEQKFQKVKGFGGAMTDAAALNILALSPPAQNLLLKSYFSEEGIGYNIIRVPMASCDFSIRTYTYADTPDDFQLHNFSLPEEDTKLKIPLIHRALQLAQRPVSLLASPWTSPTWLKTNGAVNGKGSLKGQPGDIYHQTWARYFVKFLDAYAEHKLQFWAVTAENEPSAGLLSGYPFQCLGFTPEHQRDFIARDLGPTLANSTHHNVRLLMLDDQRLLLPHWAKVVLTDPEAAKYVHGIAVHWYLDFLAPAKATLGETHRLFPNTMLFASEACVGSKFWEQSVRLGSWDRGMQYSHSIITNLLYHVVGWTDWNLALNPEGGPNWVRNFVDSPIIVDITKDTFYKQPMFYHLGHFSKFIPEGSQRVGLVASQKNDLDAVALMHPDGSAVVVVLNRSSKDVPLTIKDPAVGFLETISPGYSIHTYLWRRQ
3',5'-cyclic-AMP phosphodiesterase 4B (Homo sapiens), sequence (Q07343 whole entry, looked up): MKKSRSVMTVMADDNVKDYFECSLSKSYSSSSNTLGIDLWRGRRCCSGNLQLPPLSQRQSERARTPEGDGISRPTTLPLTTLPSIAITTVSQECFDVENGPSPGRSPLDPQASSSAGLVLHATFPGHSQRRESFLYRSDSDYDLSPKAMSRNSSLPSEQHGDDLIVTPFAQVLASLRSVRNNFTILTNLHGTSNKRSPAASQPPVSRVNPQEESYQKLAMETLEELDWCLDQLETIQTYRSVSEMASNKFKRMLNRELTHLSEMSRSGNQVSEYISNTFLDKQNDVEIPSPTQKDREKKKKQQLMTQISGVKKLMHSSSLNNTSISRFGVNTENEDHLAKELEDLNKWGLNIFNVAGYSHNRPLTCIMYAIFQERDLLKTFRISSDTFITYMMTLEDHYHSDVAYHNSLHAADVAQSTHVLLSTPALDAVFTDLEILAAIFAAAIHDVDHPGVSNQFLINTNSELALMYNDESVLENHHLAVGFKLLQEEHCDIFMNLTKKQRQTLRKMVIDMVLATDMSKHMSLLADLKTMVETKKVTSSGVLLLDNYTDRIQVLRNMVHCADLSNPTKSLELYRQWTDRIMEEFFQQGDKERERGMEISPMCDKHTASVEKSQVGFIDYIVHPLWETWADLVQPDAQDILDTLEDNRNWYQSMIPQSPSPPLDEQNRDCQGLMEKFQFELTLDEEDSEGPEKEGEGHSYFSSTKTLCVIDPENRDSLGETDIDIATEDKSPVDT
Ubiquitin carboxyl-terminal hydrolase 1 (Homo sapiens), sequence (O94782 whole entry, looked up): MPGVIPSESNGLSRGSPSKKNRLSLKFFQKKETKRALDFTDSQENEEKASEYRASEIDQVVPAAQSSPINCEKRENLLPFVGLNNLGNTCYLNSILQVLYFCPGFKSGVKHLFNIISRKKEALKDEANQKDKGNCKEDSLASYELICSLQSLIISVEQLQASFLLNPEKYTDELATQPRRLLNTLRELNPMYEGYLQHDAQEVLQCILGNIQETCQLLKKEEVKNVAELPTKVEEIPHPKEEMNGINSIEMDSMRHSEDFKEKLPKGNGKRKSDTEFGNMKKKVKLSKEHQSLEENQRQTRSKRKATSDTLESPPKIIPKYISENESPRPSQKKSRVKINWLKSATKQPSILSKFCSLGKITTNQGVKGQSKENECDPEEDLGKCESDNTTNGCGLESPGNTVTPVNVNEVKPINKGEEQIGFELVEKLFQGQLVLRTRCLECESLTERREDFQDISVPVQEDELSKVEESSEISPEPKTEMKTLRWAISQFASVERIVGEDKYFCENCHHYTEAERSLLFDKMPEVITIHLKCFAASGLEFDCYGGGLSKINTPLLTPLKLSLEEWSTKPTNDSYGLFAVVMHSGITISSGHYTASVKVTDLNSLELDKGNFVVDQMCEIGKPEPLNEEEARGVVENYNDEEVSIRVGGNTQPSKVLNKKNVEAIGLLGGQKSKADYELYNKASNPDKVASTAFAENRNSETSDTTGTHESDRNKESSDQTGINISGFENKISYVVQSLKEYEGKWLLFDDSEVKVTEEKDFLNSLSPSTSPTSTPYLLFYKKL

O=C1C=C(c2ccccc2)C(c2ccccc2)C1 (configuration not stated)
inactive: Potency [1] | Potency [2] | Potency [3] | Potency [4]

Nc1nnc(CC(=O)N/N=C/c2cc([N+](=O)[O-])cc(Br)c2O)s1
inactive: Potency [2] | Potency [3] | Potency [4]
active: Potency [1] 10.7 µM

CC(C)(C)NC(=O)C(c1ccc(C(F)(F)F)cc1)n1c(=O)c(-c2ccco2)nc2ccccc21 (configuration not stated)
active: Potency [1] 75.7 µM
inactive: Potency [2] | Potency [3] | Potency [4]

CCOC(=O)c1c(NC(=O)CSc2nnc(C)c(=O)[nH]2)sc(C)c1-c1ccc(C)cc1
active: Potency [1] 75.7 µM
inactive: Potency [2] | Potency [3] | Potency [4]

Cc1ccc(C(=O)C=Cc2ccc3c(c2)OCO3)c(C)c1
inactive: Potency [1] | Potency [2] | activation [3] -0.688% [at 17.1 µM, percent relative to cAMP agonist control] | activation [4] 12.3% [at 30.8 µM]

CCc1c(C)c(C#N)c2nc3ccccc3n2c1-n1nc(C)cc1C
inactive: activity change, negative = inhibition [5] -8.93% [at 17.2 µM] | activity change, negative = inhibition [6] -9.34% [at 17.2 µM] | outcome [7] | Potency [8] > 20.6 µM | Potency [1] | Potency [2] | activation [3] 5.42% [at 17.1 µM, percent relative to cAMP agonist control] | activity change, negative = inhibition [9] 12.9% [at 30.8 µM] | activation [4] 30.6% [at 30.8 µM]

COc1ccc2c(c1)CCC1(C)CC(=O)C(Br)=C21 (configuration not stated)
inactive: Potency [1] | Potency [2] | Potency [3] | Potency [4]

COc1ncc2nc(-c3ccccc3)c(=O)n(Cc3cccs3)c2n1
inactive: Potency [10] > 11.4 µM | activity change, negative = inhibition [5] 3.51% | activity change, negative = inhibition [6] -14.6% | outcome [7] | Potency [8] > 9.22 µM | Potency [11] | Potency [12]

Cc1ccccc1-c1ccc2ncnc(N3CCOCC3)c2c1
inactive: Potency [10] > 11.4 µM | activity change, negative = inhibition [5] -27.7% | activity change, negative = inhibition [6] 20.5% | Potency [8] > 46 µM | Potency [14] > 46 µM | Potency [11] | activity change, negative = inhibition [15] -24.2% [at 2.29 µM] | Potency [16] | Potency [17] | Potency [19]
active: Potency [13] 1.26 µM | Potency [18] 1.58 µM
